# Compound activity (PubChem)
# Most compounds without a hit are left out; they make up all but 21% or so of the library.
# Shiga inhibitor = A qHTS for Small Molecule Inhibitors of Shiga Toxin; actives 9.2% (n = 290,000); AID 2315, 2010; Vero cells, Shiga toxin protein synthesis inhibition reporter; inhibition, % at 38.7 µM; in the data active = inhibition mostly above about 28%, no sharp cut-off; inactive = mostly below about 43%; also: 0% is about no effect
# NS1 inh = qHTS Assay for Inhibitors of Influenza NS1 Protein Function; Potency, µM (series often up to 46.1 µM), for inactives: at the top dose activity, positive = more growth; actives 0.4% (n = 270,000); calls by dose curve; also: potency is read from the fitted curve at half-maximal effect; actives are rising curves; nearly all actives have a fitted effect of over 50% in size
#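 S. cerevisiae expressing influenza A NS1, grown in glucose, washed, then diluted 1:100 into pH 6.0 -URA galactose medium with 23 nl compound. Growth recovery read as OD600; NS1-free strain serves as control.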
# CHX counter = Cycloheximide Counterscreen for Small Molecule Inhibitors of Shiga Toxin | max response, % | AID 2314, 2010 | actives 12% (n = 300,000) | cell reporter, cycloheximide protein synthesis inhibition counterscreen; in the data active = max response mostly above about 13%, no sharp cut-off; inactive = mostly below about 14%; also: read at 38.3 µM for the half of the compounds with a filed dose; 0% is about no effect
# Pf growth 96h = Primary qHTS for delayed death inhibitors of the malarial parasite plastid, 96 hour incubation. P. falciparum luciferase reporter growth, 96 h. Potency, µM (doses to about 28.7 µM), for inactives: at the top dose activity change, negative = inhibition, usual class: inhibitors. actives 6.9% (n = 320,000). AID 504834, 2011; also: potency is read from the fitted curve at half-maximal effect; % is scaled to controls: 0 for no effect and ±100 for the full control effect
#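 Two parasite generations (96 h, 37 C, 5% CO2) of compound exposure in infected erythrocytes (0.05% parasitemia, 2% hematocrit). Luciferase-reporter P. falciparum; decreased luminescence indicates inhibited growth, aimed at apicoplast-acting delayed death.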
# Sm TGR block = qHTS Assay for the Inhibitors of Schistosoma Mansoni Peroxiredoxins; purified TGR, DTNB reduction, TNB absorbance 405 nm; Potency, µM (titrated, usually from 114 µM), without a hit: top-dose activity change, negative = inhibition, most hits filed as inhibitors; actives 3% (n = 360,000); AID 485364, 2010; also: potency is read from the fitted curve at half-maximal effect; % is scaled to controls: 0 for no effect and ±100 for the full control effect; nearly all actives have a fitted effect of over 60% in size
#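 First, TGR (20 nM dispensed) and NADPH were mixed with compound. Second, a 15 min room-temperature incubation followed. Third, further NADPH and then DTNB were added to start the reaction. Finally, TNB absorbance was monitored kinetically.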
# Pf growth 48h = Primary qHTS for delayed death inhibitors of the malarial parasite plastid, 48 hour incubation | P. falciparum luciferase growth in erythrocytes, 48 h | Potency, µM (highest dose often 28.7 µM), for the others: at the highest dose activity change, negative = inhibition, actives largely listed as inhibitors | actives 5.9% (n = 310,000); also: potency is read from the fitted curve at half-maximal effect; % is scaled to controls: 0 for no effect and ±100 for the full control effect
#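 Cell-based growth assay: transgenic P. falciparum expressing firefly luciferase, cultured in red cells within RPMI 1640 containing 0.5% w/v Albumax, 24 mM bicarbonate and gentamycin. A drop in luciferase activity indicates inhibition.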
# * hit, by the source's call; i = inactive; ? = inconclusive; · = no result given; [ ] = another dose, or the depositor's remark. Unless noted, calls follow the shape of the dose curve; as a rule, active = well fitted curve in the direction sought with a large enough effect; inconclusive = small, poorly fitted or top-dose-only effect, or another doubt; inactive = no such curve, though single readings can be large; an effect the other way counts as inactive or inconclusive.
SMILES,Shiga inhibitor,NS1 inh,CHX counter,Pf growth 96h,Sm TGR block,Pf growth 48h
CCN(CC)C(=O)CSc1nc2c(sc(=S)n2CC)c(=O)n1-c1ccccc1,-10,-4%,-5,?,5%,·
S=C(NCCCc1ccccc1)NC1CCCCC1,71*,-98%,47*,-1%,-20%,?
Cc1nnc(SCC2=C(C(=O)O)N3C(=O)C(NC(=O)c4cccc(F)c4F)C3SC2)s1 (stereo not drawn),-10,·,13,19%,10µM*,-3%
Oc1[nH]c2ccccc2c1N=Nc1nc(Nc2ccccc2)nc(N2CCOCC2)n1,11,5%,-1,?,-3%,6.6µM*
Cc1cc(C(=O)NNC(=S)NCC(C)C)cs1,8,5%,-4,18%,-1%,47%
COC(=O)c1ccc(NC(=O)CCn2c(=O)oc3ccccc32)cc1,40*,-8%,29*,·,1%,-7%
O=[N+]([O-])c1ccc(O)c(Nc2ncnc3ccccc23)c1,35,0%,17*,22%,0%,?
COc1ccc([C@]23Cc4ccccc4C(O2)C2=C(O3)C(=O)c3ccccc3C2=O)cc1,i,23%,19*,45%[5.75 µM],7.1µM*,1.5µM*
Cc1cccc(NC(=S)NNC(=O)c2csc3c2CCCC3)c1,26,-63%,29*,118%,9%,96%
COc1ccc(-c2noc(-c3ccc(NCc4ccc(C)cc4)c([N+](=O)[O-])c3)n2)cc1OC,·,·,·,·,-14%,·
Cc1c(C)n(Cc2ccccc2)c2ccc(C(=O)N3CCN(c4ccc(F)cc4)CC3)cc12,·,·,·,·,14%,·
Cc1nn(Cc2ccc(F)cc2)c(C)c1NC(=O)c1cc(-c2ccco2)on1,-3,-7%,5,-6%,-26%,?
O=C(CSC(=S)N1CCCCC1)N1N=CCC1c1ccccc1 (stereo not drawn),163*,11%,71*,·,-2%,44%
Cc1ccc(O)c(NC(=S)NC(=O)C(C)C)c1,52*,-3%,16*,3%,2%,16%
CCOc1ccc(OCCC(=O)N(CCC(C)C)c2c(N)n(Cc3ccccc3)c(=O)[nH]c2=O)cc1,·,·,·,14%,-4%,10µM*
Cc1[nH]c2ccccc2c1C(O)CN1CCC2(CC1)OCCO2 (stereo not drawn),-2,0%,-2,10%,16µM*,-7%
COc1ccc(NC(=O)c2nc(-c3ccc(C)cc3)n3c2CCCCC3)cc1,·,·,·,·,-11%,·
CCOC(=O)[C@@H]1[C@H]2COc3cc(OC)ccc3[C@@H]2N2C(=O)N(c3ccc(F)cc3)C(=O)[C@]12C,-7,3%,-2,?,4%,-8%
COc1ccc(-c2nn(-c3ccccc3)cc2/C=N/Nc2cccc(C(=O)O)c2)cc1,108*,·,56*,-9%,-9%,17%
CC(C)c1cccc(O)c(=O)c1,-7,-45%,-1,3.3µM*,?,2.9µM*
COc1cccc(-c2cc(=O)c3cc(NC(=O)c4ccccc4)ccc3[nH]2)c1,-7,13%,9,?,-11%,?
COc1ccc(-c2nn(-c3ccccc3)cc2CNC(=O)c2cccc([N+](=O)[O-])c2)cc1,12,8%,15*,?,7%,?
O=C(Cn1c(=O)oc2ccccc21)N1CCN(c2ccccc2)CC1,-4,1%,-1,13µM*,-2%,13%
Cc1cnc(NC(=O)CSc2nc3ccccc3s2)s1,0,-50%,15,205%,-25%,·
COCCNC(=O)c1ccc2c(c1)nc(C)n2-c1cccc(Cl)c1,-16,-5%,-3,-2%,0%,4%
SMILES,Shiga inhibitor,NS1 inh,CHX counter,Pf growth 96h,Sm TGR block,Pf growth 48h
COc1cc(C2CC(=O)N(CC(=O)Nc3ccccc3F)c3ccccc3S2)cc(OC)c1OC (stereo not drawn),·,·,·,·,3%,·
COc1ccc(NC(=O)Nc2ccccc2F)cc1Cl,99*,-6%,32*,?,11%,497%
COc1ccc(CNC(=O)c2cnc3sc4cc(OC)ccc4n3c2=O)cc1,·,·,·,·,3%,·
COc1ccc2c(c1)C(=O)[C@H](O)[C@@H](c1ccc(OC)c(Br)c1)O2,54,-28%,19*,2.1µM*,-7%,3.7µM*
CC(C)c1ccc(O)c(O)c(=O)c1 (tested in a mixture with another compound),·,-65%,·,·,·,·
Cc1ccc(OC(=O)N2CCOCC2)cc1,48*,-4%,30*,37%,14%,68%
Cc1ccc(S(=O)(=O)N2CCN(C(=O)Cn3c(=O)oc4ccccc43)CC2)c(C)c1,·,·,·,?,-2%,-30%
O=C1C(C=NC2CC2)=C(O)c2ccccc21,57*,-24%,37*,13µM*,-18%,·
CNC(=O)c1c(NC(=O)C2=COCCO2)sc(C)c1C,·,·,·,-3%,-11%,-9%
Oc1cccc(-c2nc3c4c(ncn3n2)-c2ccccc2CC42CCCC2)c1,-16,-21%,-3,9.3µM*,7%,12µM*
Brc1ccc2[nH]cc(/C=N/N3CCCCC3)c2c1,2,0%,1,8%,-12%,14%
COc1ccc(NC(=O)c2c(NCc3ccc(C)o3)sc3c2CCC(C)C3)c(OC)c1 (stereo not drawn),·,·,·,·,28µM*,·
O=S(=O)(c1ccc(Br)cc1)n1c(Cc2ccccc2)nc2ccccc21,-9,-1%,-3,?,-3%,-7%
O=C(NC(=S)Nc1ccc2[nH]c(=O)[nH]c2c1)c1ccccc1F,25,7%,15,5%,?,37%
Cc1cc(C(=O)COc2cccnc2[N+](=O)[O-])c(C)n1Cc1ccco1,10,2%,14,14%,?,-21%
Cc1nc(NC(=O)C(Cl)Cl)sc1C(=O)N(C)C,-12,-10%,4,45%,-9%,-1%
COc1ccc(CCNC(=O)c2c(C)oc3ncn(CC(C)C)c(=O)c23)cc1OC,·,·,·,·,-2%,·
CN(C)S(=O)(=O)c1ccc(NC(=O)N2CCN(c3cccc(C(F)(F)F)c3)CC2)cc1,15,5%,4,12µM*,1%,12µM*
COc1cc(Br)cc(CN2CCN(c3ncccn3)CC2)c1O,-9,9%,1,-26%,-15%,?
CSc1cccc(CN2CCN(Cc3ccccc3)C(CCO)C2)c1 (stereo not drawn),8,-3%,-2,0%,-12%,-16%
COc1ccc(N2C(=O)C(CC(=O)Nc3ccccc3)N(Cc3ccccn3)C2=S)cc1 (stereo not drawn),-9,·,-8,-13%,-19%,?
CN(C)c1nc(-c2ccc([N+](=O)[O-])cc2)cs1,78,-7%,21*,·,-36%,124%
